# A selection: hits, their analogues and other compounds. The true share with any hit is near 21%.
# Pf growth 96h – Primary qHTS for delayed death inhibitors of the malarial parasite plastid, 96 hour incubation | Potency, µM (series often up to 28.7 µM), actives largely listed as inhibitors | actives 6.9% (n = 320,000) | AID 504834, 2011 | P. falciparum luciferase reporter growth, 96 h; active = well fitted inhibition curve with a large enough effect; inconclusive = small, poorly fitted or top-dose-only effect, or another doubt; inactive = no such curve, though single readings can be large or run the other way
#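 Compounds incubated with erythrocytes infected by luciferase-expressing P. falciparum (2% hematocrit, 0.05% parasitemia final) for 96 hours, 37 C in 5% CO2. Growth inhibition scored as decreased luciferase luminescence.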
# SARS PLP yeast – qHTS of Yeast-based Assay for SARS-CoV PLP | S. cerevisiae expressing SARS-CoV PLpro, growth rescue | Potency, µM (highest dose often 32.9 µM), actives largely listed as activators | actives 0.19% (n = 330,000) | AID 485353, 2010; note: nearly all actives have a fitted effect of over 55% in size
# Shiga toxin inh – A qHTS for Small Molecule Inhibitors of Shiga Toxin | AID 2315, 2010 | inhibition, % at 38.7 µM | Vero cells, Shiga toxin protein synthesis inhibition reporter | actives 9.2% (n = 290,000); in the data active = inhibition mostly above about 28%, no sharp cut-off; inactive = mostly below about 43%
# Pf growth 48h – Primary qHTS for delayed death inhibitors of the malarial parasite plastid, 48 hour incubation. Potency, µM (highest dose often 28.7 µM), hits mostly inhibitors. P. falciparum luciferase growth in erythrocytes, 48 h. actives 5.9% (n = 310,000); active = well fitted inhibition curve with a large enough effect; inconclusive = small, poorly fitted or top-dose-only effect, or another doubt; inactive = no such curve, though single readings can be large or run the other way
#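 Here the parasites carry a stable luciferase gene and grow inside erythrocytes in Albumax-based RPMI medium with compound for one erythrocytic cycle. Activity is scored as loss of luminescent signal.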
# CHX counter – Cycloheximide Counterscreen for Small Molecule Inhibitors of Shiga Toxin | max response, % | cell reporter, cycloheximide protein synthesis inhibition counterscreen | actives 12% (n = 300,000) | AID 2314, 2010; in the data active = max response mostly above about 13%, no sharp cut-off; inactive = mostly below about 14%; note: read at 38.3 µM for the half of the compounds with a filed dose
# NS1 function inh – qHTS Assay for Inhibitors of Influenza NS1 Protein Function; actives 0.4% (n = 270,000); Potency, µM (titrated, usually from 46.1 µM); AID 2326, 2010; note: actives are rising curves; nearly all actives have a fitted effect of over 50% in size
#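 A cell-based growth assay was used: compounds that relieve NS1-induced slow growth of budding yeast raise OD600. Assay medium was yeast nitrogen base with ammonium sulphate and -URA supplement, pH 6.0, with 2% galactose.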
# A number is an active result; n = inactive; u = inconclusive; x = no result shown; [ ] = dose if it differs, or a comment. Unless noted, calls come from the whole dose curve.
SMILES,Pf growth 96h,SARS PLP yeast,Shiga toxin inh,Pf growth 48h,CHX counter,NS1 function inh
COc1ccc(NC(=O)c2ccc(S(=O)(=O)N(C)c3ccccc3)cc2)cn1,u,n,n,u,n,n
O=C(Cc1cccc2ccccc12)N1CCCc2ccccc21,n,n,n,n,n,n
COc1ccc(C2CC(c3cccs3)=NN2C(=O)CSC2=NCCS2)cc1 (configuration not stated),u,n,n,u,n,n
Cc1ccc(Cl)c(O)c1,n,x,x,n,x,x
Cc1ccccc1CC1(CO)CCCN(C(=O)CCCN2CCCCC2=O)C1 (configuration not stated),u,n,n,n,17.4,n
CN(CC(=O)Nc1ccccc1)CC(=O)Nc1ccccc1Cl,n,n,30.6,n,18.8,n
COc1cccc(-c2nc(CS(=O)(=O)c3ccccc3)no2)c1,u,n,91.1,n,50.8,n
CC(=O)Nc1ccc(N=Cc2c(O)c(C(=O)Nc3ccccc3)cc3ccccc23)cc1,n,n,104.3,u,n,x
Cc1cc(C(=O)CN2C(=O)c3ccccc3S2(=O)=O)c(C)n1-c1ccccc1,n,n,n,n,n,n
CCCn1c(=O)c(C(=O)NNS(=O)(=O)c2ccc(NC(=O)OC)cc2)c(O)c2ccccc21,n,n,n,n,n,n
Cc1nc(N2N=C(c3ccc(Cl)cc3)CC2c2ccco2)sc1C(=O)N(C)C (configuration not stated),u,n,n,u,27,x
O=c1cc(CN2CCC(Cc3ccccc3)CC2)nc2sccn12,u,n,n,n,n,x
CCOP(=O)(OCC)c1nc(-c2ccc(OC)cc2)oc1N1CCOCC1,n,n,n,n,n,n
CC1(c2ccc([N+](=O)[O-])c(CS(=O)(=O)c3ccccc3)c2)OCCO1,n,n,n,n,n,x
COc1ccc(NC(=O)[C@@H](NC(N)=O)C(C)C)cc1Cl,n,n,n,n,n,x
COc1cccc(C(=O)Nc2ccc3[nH]ncc3c2)c1OC,n,n,71.4,n,32.5,n
CC12CC3CC(C)(C1)CC(C(=O)NCc1ccco1)(C3)C2,n,n,n,n,n,n
O=C(COC(=O)C1CCC1)Nc1cccc(Cl)c1,n,n,x,u,x,x
O=C(N[C@@H](Cc1ccccc1)C(=O)N1CCN(S(=O)(=O)c2ccccc2F)CC1)c1ccco1,x,n,x,x,x,x
CCOc1ccccc1NC(=O)c1cc(=O)[nH]c2ccc(S(=O)(=O)N3CCOCC3)cc12,x,n,x,x,x,x
Cc1cc(/C=N/NC(N)=S)c(C)n1-c1ccc(Br)cc1,n,u,n,u,n,x
CSc1ncccc1C(=O)OCC(=O)c1cccs1,n,n,n,n,n,x
Nc1c(-c2ccccc2)cnn1-c1ccc(C(=O)O)cc1,n,n,88,x,48,n
Cc1ccnc(NC(=O)c2ccc(Cl)c(NC(=O)CCc3ccccc3)c2)c1,u,n,n,n,n,n
Cc1ccc(NC(=O)CCNC(=O)c2ccco2)cc1Cl,n,n,n,n,n,n
SMILES,Pf growth 96h,SARS PLP yeast,Shiga toxin inh,Pf growth 48h,CHX counter,NS1 function inh
COc1ccc(-c2cc(-c3c(O)c(OC)c4occc4c3OC)[nH]n2)cc1OC,n[5.75 µM],n,n,u,22.7,n
O=C(NCC(O)COc1ccc([N+](=O)[O-])cc1)Nc1ccccc1 (configuration not stated),n,n,34,n,30,n
COc1ccc(NC(C)C(=O)Nc2ccc(C#N)cc2)cc1Cl (configuration not stated),2.3µM,n,n,x,n,n
NC(=O)c1cc(S(=O)(=O)N2CC=C(c3ccccc3)CC2)cs1,n,n,n,n,n,n
CCCC(C(=O)NC1CCCC1)N(C(=O)c1snc(C(N)=O)c1N)c1ccc(OCC)cc1 (configuration not stated),n,n,n,u,n,n
COc1ccc(C2CN=NC23CCc2ccccc2C3=O)cc1 (configuration not stated),u,n,n,13µM,n,n
Cc1nnc(NC(=O)c2c(-c3ccccc3)noc2C)s1,u,n,n,n,n,n
O=C(c1ccc(=O)[nH]c1)N1CCN(S(=O)(=O)c2ccc(Cl)cc2)CC1,n,n,n,n,n,n
COc1ccc(S(=O)(=O)N2CCN(C(=O)c3ccc(NC(C)=O)cc3)CC2)cc1,n,n,x,u,x,x
Cc1ccc(NC(=O)CCN2C(=O)c3ccccc3Sc3ncccc32)cc1,u,n,n,n,n,n
CCOC(=O)Cc1cnc(NC(=O)CSc2nc(N)cc(N)n2)s1,n,n,n,n,n,x
O=C(COc1ccc2ccccc2c1)Nc1ccccc1C(=O)O,n,n,n,n,20,n
N#Cc1cnc2sc3ccccc3n2c1=N,n,n,50.6,x,47.2,n
Cc1cc2ncn(C(=O)c3ccc4c(c3)OCO4)c2cc1C,2.9µM,n,n,n,n,n
C/C(=N\Nc1cc(-c2ccccc2)nc(-c2ccccc2)n1)c1ccc(O)c(C)c1,n,n,73,u,20,u
O=[N+]([O-])C(/C=C(\Cl)[N+](=O)[O-])=C(N1CCCCC1)N1CCCCC1,1.2µM,n,n,u,n,x
CCOCC(=O)Nc1nc2ccc(C)cc2s1,n,u,84.5,n,43.2,n
CCOc1ccc(C(=O)NCC(=O)OCCN2C(=O)c3ccccc3C2=O)cc1OCC,n,n,x,n,x,x
O=C(c1ccccc1-c1nc(-c2ccccc2)no1)N1CCCC1,u,n,55.6,n,22.5,n

# Bioassay records as filed in PubChem.
